High-throughput results (PubChem BioAssay)
The list is not random: actives were taken first. Their share in the collection is about 3%.
PPC-1+TRAIL kill – kills PPC-1 cancer cells in the presence of TRAIL; PPC-1 cells + TRAIL, ATPLite viability luminescence; cell killing (% activity), % at 4 µM or 5 µM; actives 0.41% (n = 220,000); AID 1443;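 active = cell killing above 50% in the first pass at 4 µM, then a duplicate retest at 5 µM averaging 50% or more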
SENP7 inh – blocks the human protease SENP7 | Q9BQF6 | recombinant SENP7, Z-RLRGG-aminoluciferin luminescence, 40 min | inhibition, % at 5 µM | actives 1.5% (n = 330,000);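 active = inhibition above about 50% at the single test dose, limit read from the data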
Target sequence (Q9BQF6 706-1050 limits assumed): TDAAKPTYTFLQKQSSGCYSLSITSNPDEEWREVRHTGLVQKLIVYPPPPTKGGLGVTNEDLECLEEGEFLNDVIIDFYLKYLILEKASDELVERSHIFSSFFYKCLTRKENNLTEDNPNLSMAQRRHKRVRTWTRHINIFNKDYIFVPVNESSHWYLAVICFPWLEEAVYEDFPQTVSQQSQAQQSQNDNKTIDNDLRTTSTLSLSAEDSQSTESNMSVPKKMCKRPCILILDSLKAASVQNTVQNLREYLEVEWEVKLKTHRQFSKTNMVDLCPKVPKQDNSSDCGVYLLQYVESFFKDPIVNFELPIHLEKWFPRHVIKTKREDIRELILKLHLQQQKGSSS
SENP8 block-1 – blocks the human protease SENP8 | Q96LD8 | purified SENP8, Z-RLRGG-aminoluciferin cleavage, luminescence | inhibition, % at 10 µM | actives 1.2% (n = 330,000); in the data active = inhibition above about 50%
Target sequence (Q96LD8 whole entry, looked up): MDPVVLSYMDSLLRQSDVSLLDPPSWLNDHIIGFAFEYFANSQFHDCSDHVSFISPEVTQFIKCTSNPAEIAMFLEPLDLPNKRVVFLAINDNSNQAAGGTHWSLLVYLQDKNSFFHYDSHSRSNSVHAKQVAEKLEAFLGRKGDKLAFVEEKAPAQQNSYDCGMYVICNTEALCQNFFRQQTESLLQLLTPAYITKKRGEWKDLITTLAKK
SENP8 block-2 – SENP8 (human) protease inhibition; AID 602440; actives 0.64% (n = 360,000); inhibition, % at 20 µM; recombinant SENP8, Nedd8 substrate fluorescence; Q96LD8; in the data active = inhibition mostly above about 40%, no sharp cut-off; inactive = mostly below about 27%
C8 TRAIL sens – caspase-8 TRAIL sensitization | NB7+C8 cells + TRAIL, ATPlite viability luminescence | inhibition (viability loss, TRAIL sensitization), % at 10 µM | actives 1% (n = 360,000) | AID 624354;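 active = compounds causing at least 50% loss of cell viability in the single-dose screen, relative to plate controls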
SENP6 block – blocks the human protease SENP6; inhibition, % at 10 µM; AID 2599; Recombinant SENP6 catalytic domain, aminoluciferin luminescence; actives 1.8% (n = 330,000); Q9GZR1;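 active = inhibition above about 50% at the single tested dose, limit read from the data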
A number is an active result; . = inactive; / = no result given.

SMILES	PPC-1+TRAIL kill	SENP7 inh	SENP8 block-1	SENP8 block-2	C8 TRAIL sens	SENP6 block
CC(C)(C)OC(=O)NCCC(=O)N/N=C/c1cccc2cccnc12	.	.	.	.	.	.
COC1=CC(=O)c2ccccc2C1=O	/	.	51.4	.	88.1	55.8
CCc1ccc2nc(N(CCCN(C)C)C(=O)c3ccc(S(=O)(=O)N4CCCC4)cc3)sc2c1	/	.	.	.	.	.
COc1ccc(OC)c(C(=O)c2coc3ccc(OC(C)=O)cc23)c1	.	.	.	.	.	.
CCc1ccc2nc(N(CCCN(C)C)C(=O)c3ccc(C(=O)c4ccccc4)cc3)sc2c1	/	.	.	.	62	.
COc1cc(OC)c(C2CC(=O)N3CN(C)CSC3=C2C#N)cc1OC (stereo not given)	.	.	.	78.9	.	.
COc1ccc(C(=O)Nc2nc3ccccc3s2)cc1OC	/	.	.	.	.	.
Cc1cc(N/N=C/c2ccccc2Cl)nc(NCc2ccccc2)n1	.	.	.	.	57	.
CCOc1ccc(C(=O)O/N=C(\N)c2ccccn2)cc1OCC	/	.	.	.	79	.
CC1=NN(Cc2ccccc2)C(=O)/C1=C\c1ccc(N(C)C)cc1	.	.	.	40.0	.	.
Oc1ccc(CCNc2c3ccccc3nc3ccccc23)cc1O	/	.	.	.	71	.
CC(C)(C)c1ccc(C(=O)Nc2ccc(C=C(C#N)C#N)cc2)cc1	50	.	.	.	53	.
COC(=O)c1cccc(NC(=O)c2ccc3c(c2)C(=O)N(CC2CCCO2)C3=O)c1 (stereo not given)	.	.	.	.	.	.
COc1cc(/C=C(\C#N)c2nc3ccccc3[nH]2)cc(Br)c1OCc1ccccc1	.	.	.	.	.	.
COc1ccc(NC(=O)CN2CCN(C(=O)N3CCOCC3)CC2)cc1	/	.	.	.	.	.
CC(C)(C)c1ccc(Oc2ncccc2NC(=O)c2cccs2)cc1	.	.	.	.	.	.
Cc1cccc(NC(=O)c2ccccc2NC(=O)c2ccco2)c1	/	.	.	.	.	.
CCN(Cc1ccccc1)C(=O)COC(=O)c1c(C)nsc1NC	/	.	.	.	.	.
CC(C)CCCCCCCCCCCCC(=O)NCC(=O)NC1C(O)C(O)C(Nc2ncnc3nc[nH]c23)OC1C(O)CO (stereo not given)	/	/	/	.	65	/
O=C(/C=C\Nc1ccc2c(c1)OCO2)c1ccc(Cl)s1	.	71	.	.	73	.
c1ccc2c(c1)COc1c3cc4c(cc3nn1-2)OCO4	/	/	/	.	58.7	/
O=C(C#Cc1cccc([N+](=O)[O-])c1)c1ccccc1	.	.	.	.	83	.
Cc1sc(NC(=O)C2C3CCC(O3)C2C(=O)O)nc1-c1ccc(CC(C)C)cc1 (stereo not given)	.	.	.	.	.	56
Cc1ccc(N=Nc2c(O)c3ccccc3[nH]c2=O)c(S(=O)(=O)N(C)C)c1	54.8	/	/	/	/	/
COc1cccc(C(=O)Nc2ccc3[nH]ncc3c2)c1	/	.	.	.	.	.
SMILES	PPC-1+TRAIL kill	SENP7 inh	SENP8 block-1	SENP8 block-2	C8 TRAIL sens	SENP6 block
CC(C)(C)c1ccc(S(=O)(=O)N2CCNC(=O)C2)cc1	/	.	.	.	.	.
Oc1ccccc1C=Nc1ccccc1-c1nc2ccccc2[nH]1	.	.	.	.	52.5	.
C=CCn1c(NC(=O)c2ccc(C)cc2)nc2ccccc21	/	.	.	.	.	.
O=C(OCCC12CC3CC(CC(C3)C1)C2)c1ccc(NCc2cc(O)ccc2O)cc1	/	/	/	.	91.7	/
O=C(Nc1ccc2nc(-c3ccccc3)[nH]c2c1)c1ccco1	.	.	.	.	.	.
CCC1=NN(C(=O)c2cccc(Br)c2)C(O)(c2ccc(Br)cc2)C1 (stereo not given)	.	.	.	.	49	.
Fc1ccccc1-c1nc2ccccc2[nH]1	.	75.9	62.8	.	.	74.1
Cc1ccc2nc(NC(=O)c3ccc(-c4nc5ccccc5s4)s3)sc2c1	.	.	.	.	66.9	.
CCN1CCN(S(=O)(=O)c2c[nH]c(C(=O)OC)c2)CC1	/	.	.	.	.	.
COc1ccc(NC(=O)CCNS(=O)(=O)c2cc(Br)cnc2N)c(OC)c1	/	.	.	.	.	.
Cc1cc(C)cc(N(C(=O)c2csnn2)C(C(=O)NC2CCCCC2)c2ccccn2)c1 (stereo not given)	/	.	.	.	.	.
COc1ccc(OCC(=O)N/N=C(\C)c2cc3ccccc3o2)cc1	.	.	.	.	63.7	.
Cc1[nH]n(-c2nc(-c3ccc(Cl)cc3)cs2)c(=O)c1N=Nc1ccc(O)cc1	.	.	.	41.1	80.5	.
O=C(NC(=S)Nc1ccc(Cl)cn1)c1cccs1	.	.	.	.	71.8	.
O=C(O)c1ccc(N/N=C/c2cccc3cccnc23)cc1	.	.	.	.	.	54.2
C(=C\c1ccccc1)/CN1CCN(C(c2ccnc3ccccc23)c2nnnn2C2CCCC2)CC1 (stereo not given)	/	/	/	.	.	/
C/C(=C\C(=S)Nc1ccccc1)Nc1cccc2ccccc12	.	.	71.4	.	.	83.2
Cc1onc(-c2ccccc2)c1C(=O)NC1CCC(C)CC1 (stereo not given)	/	.	.	.	.	.
Cc1ccc2nc(-c3ccc(NC(=O)COC(=O)c4ccc(=O)[nH]c4)cc3)sc2c1	50	.	.	.	.	.
NC1=C(Br)C(=O)c2ncccc2C1=O	/	/	/	96.5	95.3	/
CCCCCCCNC(=O)C1(CC2CC(c3ccc(Cl)cc3)=NO2)CCN(C(=O)Cc2ccc(F)cc2)CC1 (stereo not given)	/	.	.	.	.	.
N#C/C(N=Nc1ccccc1O)=N\Nc1ccccc1O	/	.	74	58	54	85
COc1cc(S(=O)(=O)NCc2ccccc2)ccc1Br	.	.	.	.	.	.
Cc1cc(Br)ccc1OCCCCNCCO	.	.	.	.	52.7	.
Cc1nn(-c2ccccc2)c(N)c1N=Nc1cccc(S(=O)(=O)N2CCOCC2)c1	.	.	.	41	.	.
SMILES	PPC-1+TRAIL kill	SENP7 inh	SENP8 block-1	SENP8 block-2	C8 TRAIL sens	SENP6 block
Cc1c(CCCl)c(Cl)n2c(nc3ccccc32)c1C#N	/	/	/	.	88.3	/
COc1ccc(N(CC(=O)NC2CCCCC2)C(=O)CCCC(=O)Nc2ccccn2)cc1	/	.	.	.	.	.
CC(C)(C)C(=O)Cn1ncc(Cl)c(Cl)c1=O	.	/	/	.	.	/
O=C(N/N=C/c1ccccc1)c1ccco1	.	.	.	.	.	.
COc1cccc(-c2cc(C(=O)Nc3cc(OC)c(OC)c(OC)c3)no2)c1	.	.	.	.	.	.
COc1ccc2nc(NNC(=O)c3cc(=O)c4ccccc4o3)sc2c1	.	.	.	.	48	.
S=C(NCc1ccc2c(c1)OCO2)Nc1ccc2nsnc2c1	.	.	.	.	.	.
Cc1c(C(=O)NC(C)c2ccccn2)oc2c(Cl)cccc12 (stereo not given)	/	.	.	.	.	.
